# Assay outcomes from PubChem.
# HSF1 inh – HSF1 inhibition; NIH3T3-HGL HSE-luciferase, MG132-induced, luminescence 8 h; active compounds read low; activity change, negative = inhibition, % at 7.5 µM (by protocol); 300,000 tested, 0.77% active; AID 2098;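 active means more than half of replicate wells show activity change below -50%, luminescence cut by over half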;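 further: luciferase reports HSF-1 transcriptional activity via heat shock element; 0% = median of DMSO wells and -100% = zero luminescence signal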
# HSF-1 act – increases HSF-1 driven luciferase reporter signal. NIH3T3-HGL HSF-1 luciferase reporter, MG132, 8 h; 100% = twice DMSO control signal. activation, % at 9 µM. 300,000 tested, 1.7% active;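 active means mean replicate activation of at least 50% with a set share of replicates each reaching 50%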;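 further: 0% = median of the neutral control wells and 100% = twice that signal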
# GAA850 FXN act – increases GAA850 frataxin promoter reporter activity; 360,000 tested, 0.56% active; activation, % at 6 µM; AID 540364; HEK293 lucGAA850 FXN promoter luciferase reporter, 24 h; percent of 10 µM SAHA response;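 active means activation above the average of all compounds screened plus 3 SD, cutoff fixed separately per campaign, cut at about 7.5% in these data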;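 further: 0% = DMSO wells and 100% = 10 µM SAHA wells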
# DAX1 inh – inhibitors of human orphan nuclear receptor DAX1 (NR0B1); AID 504766; P51843; 340,000 tested, 0.99% active; inhibition, % at 6.75 µM; HEK293 Gal4-DAX1 luciferase reporter, luminescence;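 active means inhibition above the mean over all tested compounds plus 3 SD, cut at about 4.2% in these data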;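 further: 0% = DAX1-transfected cells with DMSO and 100% = empty-vector control cells with DMSO; inhibition shows as a rise in luminescence from relieved DAX1 repression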
# Target sequence (P51843 207-470 limits assumed): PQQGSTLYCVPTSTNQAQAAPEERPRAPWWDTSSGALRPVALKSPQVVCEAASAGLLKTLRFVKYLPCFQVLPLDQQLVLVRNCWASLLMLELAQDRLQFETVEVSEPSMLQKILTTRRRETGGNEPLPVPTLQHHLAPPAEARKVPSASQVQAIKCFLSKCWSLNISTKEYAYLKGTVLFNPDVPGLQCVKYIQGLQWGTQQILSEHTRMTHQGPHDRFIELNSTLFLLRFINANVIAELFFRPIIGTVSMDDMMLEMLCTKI
# AHR activator – activators of human aryl hydrocarbon receptor; AHR-responsive luciferase reporter cells, luminescence; activation, % at 5 µM; AID 2796; 320,000 tested, 2.5% active; in the data active means activation above about 47%;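 further: 0% = vehicle wells and 100% = reference agonist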
# * hit, by the source's call; x = not tested or not shown. Only some compounds are listed: those with a hit (about 5.4% of all), similar ones and a draw of the others.
SMILES,HSF1 inh,HSF-1 act,GAA850 FXN act,DAX1 inh,AHR activator
COc1cccc(N(CC(=O)Nc2ccc3c(c2)OCO3)S(=O)(=O)c2ccccc2)c1,-5,11,-4,-1,76*
CSc1cccc(NC(=O)CNC(=O)c2ccc3c(c2)OCO3)c1,1,-14,-1,0,22
CCCc1nc2ccc(NC(C)=O)cc2c(=O)n1Cc1ccc(Cl)cc1,37,60*,3,2,27
CC1=CC(c2ccccc2)n2nnnc2N1 (centres undefined),10,38,1,11*,3
CCN(CC)S(=O)(=O)c1cccc(-c2nc3n(n2)Cc2ccccc2-3)c1,13,17,3,0,19
CC(C)[C@H](NC(=O)[C@@H]1CSC2c3ccccc3C(=O)N21)C(=O)N1CCCCC1 (some centres undefined),-1,-6,-1,0,1
CCOC(=O)c1ccc(S(=O)(=O)n2c(=O)oc3ccccc32)cc1,x,x,1,-1,1
O=C(CN1C(=O)c2ccccc2S1(=O)=O)N1CCCCC1,11,54*,4,3,4
C[C@@H]1CN([C@H](C)CO)C(=O)c2c(c3ccccc3n2C)-c2ccccc2CO[C@H]1CN(C)S(=O)(=O)c1cn(C)cn1,x,x,2,1,x
COCC1CCCCN1Cc1cn[nH]c1-c1ccc2cc(OC)ccc2c1 (centres undefined),8,15,3,0,10
CCn1cc(C(=O)O)c(=O)c2cnc(N3CCN(C(=S)Nc4ccccc4)CC3)nc21,-10,-1,-1,3,3
C/C(=N/NC(=O)CN(c1ccccc1)S(=O)(=O)c1ccccc1)c1ccccc1O,-1,-8,-2,1,29
O=C(NC(=S)Nc1ccccc1Cl)c1cncc(C#Cc2ccccc2)c1,-10,21,0,4.4*,2
Cc1ccc(NC(=O)COC(=O)c2ccc3ncsc3c2)c(C)c1,x,x,-2,0,x
COc1cccc(-c2cc(C(F)(F)F)n3nc(N)nc3n2)c1,-7,-19,4,2,68*
CCOc1ccccc1N(CC)C(=O)c1nn(C)c2c1CSc1ccccc1-2,5,14,-3,-1,9
COc1cc(CC(=O)OCC(=O)Nc2cccc([N+](=O)[O-])c2)cc(OC)c1OC,4,5,0,2,-2
CC(Oc1ccccc1Cl)C(=O)Nc1ccccc1C(=O)N1CCOCC1 (centres undefined),1,-7,0,0,1
CC(=O)Nc1cccc(N/C=C(\C=O)c2nc3ccccc3o2)c1,-2,4,3,2,59*
O=c1oc2ccccc2c(N2CCCC2)c1[N+](=O)[O-],-2,-1,0,4.7*,2
COc1ccc(-c2ccc(/C=N/N3C(=O)C4C5C=CC(C6CC56)C4C3=O)o2)c([N+](=O)[O-])c1 (centres undefined),x,x,4,4.4*,1
Cc1cccc(OCC(=O)O/N=C(\N)c2ccccn2)c1C,21,13,5,2,2
Cc1cccc(CS(=O)(=O)c2ncc(Cl)c(C(=O)Nc3nnc(C(C)C)s3)n2)c1,-73*,-78,-12,-2,0
CCC(=O)Nc1cccc(-c2cnc3ccccc3n2)c1,2,27,6,2,2
CCc1ccc(NS(=O)(=O)c2ccc(C)c(C(=O)N3CCOCC3)c2)cc1,-1,-9,-2,1,1
SMILES,HSF1 inh,HSF-1 act,GAA850 FXN act,DAX1 inh,AHR activator
CCCn1c(=O)c2[nH]c(-c3ccc(S(=O)(=O)O)cc3)nc2n(CCC)c1=O,x,x,3,1,-1
O=C(CSc1ccc(-c2cccnc2)nn1)c1ccc([N+](=O)[O-])cc1,7,18,0,-3,58*
O=C(O)C(CCc1ccccc1)N1CCOCC1 (centres undefined),x,x,1,0,x
O=C(Nc1nccs1)c1ccc(-c2ccccc2[N+](=O)[O-])o1,40,34,3,1,68*
Cc1cccc(-c2ocnc2C(=O)N2CCN(C(=O)c3cccs3)CC2)c1,-87*,-89,-1,3,12
CN1CCN(/N=C/c2ccc(OCc3ccccc3)cc2)CC1,-1,-17,1,6.0*,3
Cc1cccc(N2C(=O)N3[C@H](c4ccc(F)cc4)[C@@H]4C(=O)N(C5CCCCC5)C(=O)[C@@H]4[C@]3(Cc3ccc(Cl)cc3)C2=O)c1,0,6,5,1,0
Cc1csc(=Nc2ccccc2)n1C,2,8,3,0,-8
Cc1ccc(C(=O)N2CCN(C34CC5CC(CC(C5)C3)C4)CC2)o1,-4,-18,4,0,-1
CCOc1cc(/C=N/O)ccc1OCc1ccc(F)cc1,8,23,7,0,27
Cc1ccc(NC(=S)NC2CCCC2)cc1C,7,28,4,0,7
CCCCC[C@H](O)/C=C/C1C(=O)C=C[C@H]1C/C=C\CCCC(=O)OC (some centres undefined),x,x,8.2*,-1,x
Cc1cccc(C)c1NC(=O)CNC(=O)Cc1c[nH]c2ccccc12,0,-3,2,1,6
COc1ccc(NC(=O)C(=O)NCC(c2ccco2)N2CCc3ccccc3C2)cc1OC (centres undefined),-2,-8,0,-1,3
CN(C)C(=O)N1CCC(C(=O)NCc2ccc(F)cc2Cl)CC1,-69*,-73,1,-1,-4
O=C(NNc1ncnc2c1cnn2-c1cccc(Cl)c1)c1ccco1,24,64*,-2,-1,-2
COc1ccc(-c2c(C)nn3c(NC4CCCC4)cc(C)nc23)cc1OC,27,62*,1,-2,24
Cc1cc(=O)c(C(=O)Nc2cccc(C(=O)NC3CC3)c2)nn1-c1ccccc1Cl,x,x,5,1,20
O=C(Cn1cccn1)N1CCCC(N2CCN(c3ccccc3F)CC2)C1 (centres undefined),-3,-16,0,0,1
CC1CC1c1ccc(/C=C(\C#N)C(=O)Nc2cc(Cl)ccc2Cl)o1 (centres undefined),-6,4,0,-1,60*
Fc1ccc(OCc2nnc(-c3ccccc3Br)o2)c(Cl)c1,28,68*,5,1,-8
Clc1ccc(-c2nc3ccccn3c2CN2CCCCC2)cc1,24,52*,-2,-2,2
CCNC1CCS(=O)(=O)C1 (centres undefined),-7,-2,0,4,-2
Cc1cccc(-c2nnn3c2nc(NCCc2ccc(S(N)(=O)=O)cc2)c2ccccc23)c1,-7,1,3,-2,50*
CCC(c1nnnn1C(C)(C)C)N(Cc1ccco1)Cc1cc2cccc(C)c2[nH]c1=O (centres undefined),49,66*,1,0,20
O=[N+]([O-])c1cccnc1-n1cnc2ccccc21,-10,1,0,2,1
O=C(Nc1nnc(-c2ccccc2F)s1)C1CCN(S(=O)(=O)c2ccc(Cl)cc2)CC1,x,x,1,-1,14
Cc1cc(C)c(S(=O)(=O)ON2C(=O)c3ccccc3C2=O)cc1C,42,62*,6,0,12
CC(=O)Nc1cccc(NC(=O)c2oc3ccccc3c2C)c1,16,26,x,x,113*
